Laboratory results taken from PubChem BioAssay (NCATS).
Inconclusive results are not listed. A call without a number means that no potency is given here. Unmarked numbers belong to inactive results. The source made the active and inactive calls. The call rests on the fitted dose curve; in most records, active means well fitted inhibition curve with a large enough effect; inconclusive means small, poorly fitted or top-dose-only effect; inactive means no such curve, though single readings can be large or run the other way.

How the values were obtained:
[1] = test system: Zika virus NS2B-NS3 protease (unlinked complex); assay: Primary screen GU Rhodamine qHTS for Zika virus inhibitors: Unlinked NS2B-NS3 protease assay (AID 1347159); further: nearly all actives have a fitted effect of over 60% in size
Summary of the method: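 Buffer 10 mM Tris-HCl pH 8.0, 0.01% Tween 20. Unlinked protease 25 nM; compound preincubation 15 min, RT, protected from light. Substrate Rhod110, 1.5 microM; ~15% conversion in 15 min.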

[2] = test system: Zika virus NS2B-NS3 protease (linked construct); assay: Primary screen NINDS Rhodamine qHTS for Zika virus inhibitors (AID 1347160); further: nearly all actives have a fitted effect of over 55% in size
Summary of the method: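 Aprotinin served as in-plate control. Conditions: 25 nM linked NS2B-NS3, pH 8.0 Tris buffer, titrated compounds, 15 min preincubation and 15 min reaction with 1.5 microM Rhod110 substrate at room temperature.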

Structure (SMILES) | Potency [1] | Potency [2] | activity change, negative = inhibition [1] | activity change, negative = inhibition [2]
CC(Nc1ncnc2nc[nH]c12)c1cc2cccc(Cl)c2c(=O)n1-c1ccccc1 (stereo unspecified) | inactive | inactive |  | 
Oc1ccc2nc(CN3CCC(Cc4ccccc4F)CC3)[nH]c2c1 | inactive | inactive |  | 
C=C1[C@H](OC(C)=O)[C@H]2[C@@H](OC(C)=O)[C@](C)(OC(C)=O)C[C@]2(OC(C)=O)C(=O)[C@H](C)/C=C/C(C)(C)C(=O)[C@H](OC(=O)C(C)C)[C@H]1OC(C)=O | inactive | inactive |  | 
C[C@@H]1O[C@@H](O[C@H]2[C@H](OC(=O)[C@]34CCC(C)(C)C[C@H]3C3=CCC5[C@@]6(C)C[C@H](O)[C@H](O[C@@H]7O[C@H](CO)[C@@H](O[C@H]8OC[C@](O)(CO)[C@H]8O)[C@H](O)[C@H]7O)[C@@](C)(CO)C6[C@H](O)C[C@@]5(C)[C@]3(C)C[C@H]4O)OC[C@H](O)[C@@H]2O)[C@H](O)[C@H](O)[C@H]1O[C@@H]1OC[C@@H](O)[C@H](O[C@@H]2OC[C@](O)(CO)[C@H]2O)[C@H]1O (stereo partly specified) |  |  | 20.8% [at 19.1 µM] | 33.3% [at 10.7 µM]
N#Cc1c(Oc2ccc(F)c(NC(=O)Cc3cccc(C(F)(F)F)c3)c2)ccc2nc(NC(=O)C3CC3)sc12 | inactive | inactive |  | 
OC[C@H]1O[C@@H](OC(CCCCc2ccc(O)cc2)CCc2ccc(O)cc2)[C@H](O)[C@@H](O)[C@@H]1O (stereo partly specified) | inactive | inactive |  | 
C[C@@H]1C[C@H]2O[C@@H]2/C=C\C=C\C(=O)Cc2c(Cl)c(O)cc(O)c2C(=O)O1 | inactive | inactive |  | 
Cc1cc(C)cc(C(=O)NOCCCCCC(=O)NO)c1 | inactive | inactive |  | 
